Bioassay records from PubChem BioAssay.
Shown are actives, neighbours in structure and some others; about 4.8% of the full set was active somewhere.
hcDAF12 agonist = activates DAF-12 receptor from parasite H. contortus; HEK293 hcDAF-12 lit1-tk-luc reporter, luminescence; 0% DMSO, 100% Δ7-dafachronic acid; activation, % at 6.8 µM; 1.4% of 370,000 active; AID 652067;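 active means activation above the mean of all tested compounds plus 3 SD, cut at about 5.5% in these data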
SMARCA2 activ = activators of SMARCA2 function; MG213 cells, MMTV-luciferase reporter, dexamethasone, overnight; activation, % at 9.1 µM; 1% of 370,000 active; in the data active means activation above about 7.8%
hgDAF-12 ag = activates the H. glycines DAF-12 receptor ligand-binding domain | activation, % at 6.8 µM | 1.8% of 370,000 active | AID 687014 | HEK293 GAL4-hgDAF12 UAS-luciferase reporter, agonist luminescence; normalized to butyrate control;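 active means activation above a cutoff set at the mean of all screened compounds plus 3 SD, cut at about 10% in these data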
DAX1 inh-1 = blocks DAX1 repression of SF-1 activated StAR promoter; AID 652010; 1.1% of 370,000 active; HEK293T StAR-luciferase reporter, SF-1/DAX-1 repression relief; inhibition, % at 6.8 µM;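 active means inhibition above the mean over all tested compounds plus 3 SD, cut at about 3.6% in these data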;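 further: higher inhibition means more luminescence from relief of DAX-1 repression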
ssDAF-12 act = activates DAF-12 receptor from parasite S. stercoralis; HEK293 ssDAF-12/GRIP1 lit1-tk-luc reporter, luminescence; % of 3 µM dafachronic acid response; 1% of 370,000 active; activation, % at 6.8 µM;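 active means activation above the mean over all tested compounds plus 3 SD, cut at about 0.9% in these data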
DAX1 inh-2 = NR0B1 (DAX1) inhibition; 0.99% of 340,000 active; HEK293 Gal4-DAX1 luciferase reporter, luminescence; inhibition, % at 6.75 µM; P51843;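 active means inhibition above the mean over all tested compounds plus 3 SD, cut at about 4.2% in these data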;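 further: inhibition shows as a rise in luminescence from relieved DAX1 repression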
Target sequence (P51843 207-470 limits assumed): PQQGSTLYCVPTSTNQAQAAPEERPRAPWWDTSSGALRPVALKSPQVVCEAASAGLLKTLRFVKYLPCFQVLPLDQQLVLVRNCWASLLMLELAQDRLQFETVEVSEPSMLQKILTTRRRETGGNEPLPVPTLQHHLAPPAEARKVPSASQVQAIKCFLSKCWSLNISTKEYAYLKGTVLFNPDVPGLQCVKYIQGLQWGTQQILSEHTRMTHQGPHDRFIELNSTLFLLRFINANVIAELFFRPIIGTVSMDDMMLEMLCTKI
Of the large screens only hits and unclear results are named; the others gave an inactive call.

O=C(CC1NCCc2ccccc21)Nc1ccccc1 (centres undefined)	ssDAF-12 act 0.9
COc1ccc(NS(=O)(=O)c2ccc(N3C(=O)CCC3=O)cc2)cc1	DAX1 inh-2 4.7
CCOC(=O)c1cnc2ccccc2c1NCCO	none
O=C(NC(=S)Nc1ccccc1N1CCCC1)c1ccccc1[N+](=O)[O-]	none
COc1ccc(NC(=O)c2cccnc2)cc1	none
Cc1oc(-c2cc3c(cc2Cl)OCO3)nc1CN1CCCC(C(=O)N2CCOCC2)C1 (centres undefined)	none
N#Cc1ccccc1S(=O)(=O)N1CCN(C(=O)c2cc(=O)[nH]c3ccccc23)CC1	none
O=C(Cc1ccccc1)NCc1ccc2c(c1)OCO2	none
O=C(Nc1nccs1)c1ccc(Br)s1	hcDAF12 agonist 5.8
COc1cc(O)c2c(c1)OC(C)(C)CC2=O	none
Cn1cccc1C(=O)OCC(=O)NCc1ccc2c(c1)OCO2	none
COc1cccc(-c2cnc3cccnn23)c1	hgDAF-12 ag 12 (no result: DAX1 inh-2)
C=CCn1c(=NC(=O)c2ccc(S(=O)(=O)N3CCCc4ccccc43)cc2)sc2cc(S(N)(=O)=O)ccc21	none
COc1ccc(-c2csc(NC(CO)c3nc4ccccc4n3Cc3ccc(C)cc3)n2)cc1 (centres undefined)	none
CCOC(=O)c1c(N/N=C/c2cccnc2)n[nH]c1C	DAX1 inh-2 5.3
Cc1nn(-c2ccccc2)c(/N=C/c2ccc(O)cc2)c1-c1ccccc1	ssDAF-12 act 1.0
CN(C)c1nc(=NCc2cccs2)ss1	SMARCA2 activ 13
Brc1ccc(-c2noc(CCc3ccccc3)n2)o1	hcDAF12 agonist 6.1
O=C(Nc1ccc(NC(=S)NC(=O)c2cccs2)cc1)c1ccccc1	none
C/C(CC(=O)Nc1ccc(C)c(Cl)c1)=N\NC(=O)c1ccco1	hgDAF-12 ag 12.0, ssDAF-12 act 1.0
O=C(O)c1cccc(N2C(=O)c3ccc(Oc4ccc(Cl)cc4)cc3C2=O)c1	DAX1 inh-2 4.6
O=C(Nc1ccccc1Oc1ccccc1)c1cc([N+](=O)[O-])ccc1Cl	none
Cc1nn(CC(=O)Nc2ccccc2)c(=O)c2ccccc12	none
CCOC(=O)c1c(Nc2ccc(OC)cc2)n[nH]c1C	DAX1 inh-1 4.3 (no result: DAX1 inh-2)
c1ccc(-c2ccc(-c3nc(-c4cccnc4)no3)cc2)cc1	DAX1 inh-1 3.8
Cc1c(OCC(=O)N[C@H](C(=O)O)c2ccccc2)ccc2c3c(c(=O)oc12)CCCC3	DAX1 inh-2 4.3
CCOCCCNC(=O)CN1C(=O)NC(Cc2c[nH]c3ccccc23)C1=O (centres undefined)	none
COc1cc2c3nnc(-c4ccc(F)cc4)c-3cn(Cc3ccc(F)cc3)c2cc1OC	none
O=C(O)Cn1nc(-c2ccccc2)cc1-c1ccccc1	none
COc1ccc2nc(/N=C\N(C)C)sc2c1	none
CCCC[N+](CC#CCO)(CC#Cc1ccccc1)CCCC	none
Cc1cc(C)c(NC(=O)CSc2nnc(-c3ccccn3)n2N)c(Cl)c1	none
Cc1occc1C(=O)n1nnc2ccccc21	hcDAF12 agonist 5.8 (no result: DAX1 inh-2)
Cc1ccc(S(=O)(=O)N2CCN(C(=O)COc3ccc(NC(=O)c4ccco4)cc3)CC2)cc1	none
COC(=O)/C(C#N)=C/c1c(N2CCN(C)CC2)nc2ccccn2c1=O	none
COc1ccc(CN2CN(S(=O)(=O)c3cccs3)c3nc4ccccc4nc32)cc1	hgDAF-12 ag 13
Cc1ccc(C(=O)NC(=S)Nc2ccccc2N2CCCC2)cc1[N+](=O)[O-]	ssDAF-12 act 1.4
Cc1ccc(C(=O)NCc2cccs2)cc1S(=O)(=O)N1CCCCC1	ssDAF-12 act 1.2
CCC(=O)Nc1ccc(NC(=O)CCc2ccccc2)cn1	none
Cc1occc1-c1nnc(SCCNCCO)o1	hgDAF-12 ag 12.6
CC(=O)c1ccc(NC(=O)c2cc(Cl)nc3ccccc23)cc1	none
CC(=O)c1ccc(N(C(=O)CNC(=O)c2cccs2)C(C(=O)NCC2CCCO2)c2ccccc2)cc1 (centres undefined)	none
Cc1ccc(Nc2nc(N)nc(COC(=O)C3=COCCO3)n2)cc1	DAX1 inh-1 3.6
Cc1ccc(C)c(S(=O)(=O)N2CCN(C(=O)CNC(=O)c3ccc4ccccc4c3)CC2)c1	none
O=c1[nH]c(SCc2ccccc2Cl)nc2c1CCC2	none
Cc1ccc(C(=O)C[n+]2cccc3ccccc32)cc1	hcDAF12 agonist 6.0, ssDAF-12 act 1.7
